Source: PubChem BioAssay (National Center for Advancing Translational Sciences (NCATS))
POLI inh: DNA polymerase iota (human) inhibition | actives 1% (n = 390,000) | Q9UNA4 | Pol iota fluorescent replication assay, 10 min | Potency, µM (top dose mostly 115 µM), hits mostly inhibitors
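Pol iota at 10 nM preincubated 15 min with compounds at room temperature; reaction started with fluorescent substrate, 50 nM final. Fluorescence read kinetically at 0 and 10 min; buffer-only wells as negative control.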
POLB inh: DNA polymerase beta (human) inhibition | Pol beta primer extension/strand displacement, fluorescence kinetic | actives 1.3% (n = 340,000) | P06746 | Potency, µM (titrated, usually from 114 µM), usual class: inhibitors
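Enzyme-only controls used 10 nM Pol beta; buffer lacking enzyme served as negative control. Compound preincubated 15 min, then 50 nM substrate added; 0 and 10 min reads at room temperature.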
Pol eta inh: inhibitors of human DNA polymerase eta | Q9Y253 | recombinant Pol eta, fluorescent DNA replication assay | Potency, µM (titrated, usually from 114 µM), usual class: inhibitors | actives 1.2% (n = 390,000)
Target sequence (Q9Y253 whole entry, looked up): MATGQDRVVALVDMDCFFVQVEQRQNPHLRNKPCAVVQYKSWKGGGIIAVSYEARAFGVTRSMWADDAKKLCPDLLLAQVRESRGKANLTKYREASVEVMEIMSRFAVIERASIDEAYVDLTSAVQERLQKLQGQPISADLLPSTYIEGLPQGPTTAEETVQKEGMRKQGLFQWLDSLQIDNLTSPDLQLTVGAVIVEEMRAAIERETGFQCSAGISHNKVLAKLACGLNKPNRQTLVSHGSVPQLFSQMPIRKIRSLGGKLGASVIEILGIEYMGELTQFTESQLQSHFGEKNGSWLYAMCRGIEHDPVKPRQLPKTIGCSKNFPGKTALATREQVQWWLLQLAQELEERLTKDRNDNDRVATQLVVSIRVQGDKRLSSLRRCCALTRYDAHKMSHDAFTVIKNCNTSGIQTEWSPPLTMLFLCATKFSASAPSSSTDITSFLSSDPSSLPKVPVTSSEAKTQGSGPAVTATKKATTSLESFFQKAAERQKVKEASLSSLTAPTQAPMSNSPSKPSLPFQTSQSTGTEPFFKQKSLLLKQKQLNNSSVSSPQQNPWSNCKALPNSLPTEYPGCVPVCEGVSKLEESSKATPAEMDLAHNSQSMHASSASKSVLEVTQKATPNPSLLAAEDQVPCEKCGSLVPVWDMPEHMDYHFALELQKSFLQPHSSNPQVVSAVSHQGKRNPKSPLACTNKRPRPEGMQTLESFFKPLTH
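Pol eta at 10 nM preincubated with compounds 15 min at room temperature; reaction started with fluorescent substrate (50 nM final) and read kinetically at 0 and 10 min.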
POLK inh: blocks human DNA polymerase kappa activity; Q9UBT6; purified Pol kappa, fluorescent DNA synthesis assay, 10 min; Potency, µM (series often up to 107 µM), hits mostly inhibitors; actives 0.53% (n = 400,000)
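Enzyme at 10 nM met test compounds for 15 min at room temperature. Substrate addition (50 nM final) began the reaction, which was monitored by fluorescence at 0 and 10 min.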
PI5P4K alpha inh: PI5P4K alpha (human) kinase inhibition. max response, %. PI5P4Kalpha enzyme, ADP-Glo luminescence, 60 min; active compounds read low. AID 652105. actives 1.2% (n = 330,000). P48426; active = max response of -50% or lower; inconclusive = between -30% and -50%; inactive = -30% or higher; also: value at the top dose of about 77 µM
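Reactions run in 0.038 M HEPES pH 7.4, 0.28 mM EGTA, 0.1% CHAPS and 5% DMSO, with PI5P4Kalpha, substrate, compound and 5 microM ATP final, one hour at room temperature. Readout is ADP-Glo luminescence.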
WRN helicase inh: blocks human WRN helicase; Potency, µM (series often up to 114 µM), hits mostly inhibitors; actives 0.46% (n = 360,000); WRN helicase unwinding, fluorescent forked duplex, kinetic; Q14191; also: nearly all actives have a fitted effect of over 55% in size
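Enzyme (20 nM final) and test compound sit together 15 min at room temperature before substrate addition. Substrate is a single-forked duplex oligonucleotide (100 nM) labelled with fluorophore and quencher, with 2 mM ATP; helicase unwinding raises red fluorescence, read kinetically.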
Of the large screens only hits and unclear results are named; the others gave an inactive call; ! = not active in a repeat. Shown are actives, neighbours in structure and some others; about 2.8% of the full set was active somewhere. Unless noted, calls follow the shape of the dose curve; as a rule, active = well fitted curve in the direction sought with a large enough effect; inconclusive = small, poorly fitted or top-dose-only effect, or another doubt; inactive = no such curve, though single readings can be large; an effect the other way counts as inactive or inconclusive.

COc1ccc(/C=N/NC(=O)C(O)(c2ccccc2)c2ccccc2)cc1OC	POLB inh 14.1µM
CCOc1ccccc1C(C(=O)NC1CCCC1)N(C(=O)c1csnn1)C1CC1 (stereo unspecified)	none
COCCN(CCOC)C(=O)c1cc2c(=O)n3ccccc3nc2n1C	POLI inh inconclusive, POLB inh 10µM (no result: PI5P4K alpha inh, WRN helicase inh)
CCOC(=O)C1=C(CC)Nc2ccccc2N=C1NC(=O)c1ccc(S(=O)(=O)N2CCOCC2)cc1	none
CCOc1ccc(NC(=O)/C(C#N)=C/c2ccc(N3CCCC3)c(C)c2)cc1	none
COc1ccc(C(=O)Nc2cccc(NC(=O)c3ccc(OC)c(OC)c3)n2)cc1OC	POLI inh inconclusive, POLB inh 22.4µM
CCCCNC(=O)COC(=O)c1c2c(nc3ccccc13)/C(=C/c1cccs1)CC2	POLB inh 25µM, Pol eta inh inconclusive, PI5P4K alpha inh inconclusive
COc1ccc(N=C2NC(=O)/C(=C\c3ccco3)S2)cc1	POLI inh 40µM, POLB inh 20µM, Pol eta inh inconclusive, POLK inh inconclusive, PI5P4K alpha inh -59, WRN helicase inh inconclusive
Cc1nn(-c2ccc3ccccc3c2)c(=O)c2ccccc12	none
COc1ccc2nc3oc(C(=O)N4CCN(c5cc(C)ccc5C)CC4)cc3cc2c1	POLI inh inconclusive (no result: PI5P4K alpha inh, WRN helicase inh)
COc1ccc(/C=C2\SC(=S)NC2=O)cc1OS(=O)(=O)c1ccc(NC(C)=O)cc1	POLI inh inconclusive, POLB inh inconclusive, Pol eta inh inconclusive, PI5P4K alpha inh -88.4, WRN helicase inh inconclusive
O=C(N/N=C/c1ccc([N+](=O)[O-])o1)C1CC1	POLI inh 22µM, POLB inh 18µM, Pol eta inh 40µM
CCc1ccc(/C=C2/SC(=S)N(CCCC(=O)Nc3ccccc3C(=O)O)C2=O)cc1	Pol eta inh 79.4µM, WRN helicase inh inconclusive
N#CC1=C(N)Oc2n[nH]c(-c3ccncc3)c2C1c1ccsc1 (stereo unspecified)	none (no result: PI5P4K alpha inh)
COc1ccc(Oc2ncc3nc(C)c(=O)n(Cc4ccc(F)cc4)c3n2)cc1	none (no result: POLI inh, POLB inh, Pol eta inh, PI5P4K alpha inh, WRN helicase inh)
COC(=O)Cc1c(C)nc2nc(-c3ccc(Cl)cc3)[nH]n2c1=O	PI5P4K alpha inh inconclusive
Cc1cccc(C)c1OCc1nnc(NC(=O)CSc2ccc(Cl)cc2)s1	none
Cc1cc(C)n2nnnc2n1	none
COC(=O)/C(=C\c1ccc([N+](=O)[O-])o1)NC(=O)c1ccccc1	none
Cc1ccccc1C(=O)Nc1nnc(SCC(=O)NCc2ccco2)s1	none
Cc1ccsc1/C=N/n1c(-c2cc(-c3ccccc3)n[nH]2)n[nH]c1=S	POLI inh inconclusive, POLB inh 11µM, Pol eta inh inconclusive, POLK inh inconclusive
Cc1cc(Br)cn2c(Cc3ccccc3)c(-c3ccco3)nc12	none (no result: POLI inh, POLB inh, Pol eta inh, POLK inh)
Cc1ccc2nc(SCC(=O)c3ccccc3)nc(=O)n2c1	none (no result: POLB inh)
O=C(N/N=C/c1ccc(Sc2ccccn2)o1)c1cc2ccccc2cc1O	POLI inh 20µM, POLB inh 18µM, Pol eta inh 18µM, POLK inh 28µM, PI5P4K alpha inh -67, WRN helicase inh inconclusive
Cc1ccc(OCCCCn2nnc3sc4c(c3c2=O)CCC(C)C4)cc1 (stereo unspecified)	POLB inh 25µM (no result: Pol eta inh, PI5P4K alpha inh, WRN helicase inh)
CC1=C(C(=O)OCc2ccccc2)C(c2cccs2)NC(=O)N1CCCC(=O)O (stereo unspecified)	POLI inh inconclusive, POLB inh inconclusive, PI5P4K alpha inh -66
CC1CCCCC12NC(=O)N(Cc1cc(=O)n3ccsc3n1)C2=O (stereo unspecified)	POLI inh 79µM, POLB inh inconclusive
O=C(Nc1ncc([N+](=O)[O-])s1)c1cccc([N+](=O)[O-])c1	none
CCOc1ccc(/C=C2\SC(=S)NC2=O)cc1OC	PI5P4K alpha inh -78
CCOc1cc(/C=C(/C#N)C(=O)Nc2ccc(O)cc2)cc(Br)c1O	POLB inh inconclusive, PI5P4K alpha inh -71, WRN helicase inh inconclusive
N#Cc1c(N)n(-c2ccc(N)cc2)c2nc3ccccc3nc12	none
COc1cccc(NC(=O)CSc2cc(C)c3ccccc3n2)c1	none (no result: Pol eta inh, PI5P4K alpha inh, WRN helicase inh)
C[C@@H]1OC(C2CCCCC2)N(C)[C@H]2C[C@H]3c4[nH]c5ccccc5c4CCN3C[C@@H]12 (stereo partly specified)	none (no result: POLI inh, POLB inh, Pol eta inh, POLK inh)
Cc1cc(C)cc(C(=O)Oc2coc(CSc3nnc(NC(=O)C4CC4)s3)cc2=O)c1	POLI inh inconclusive, Pol eta inh inconclusive
O=C(O)C(Cc1ccccc1)N=C(NS(=O)(=O)c1ccccc1)c1ccccc1 (stereo unspecified)	none (no result: POLB inh)
COc1ccc2cc(OCC(=O)NNC(=O)Nc3ccc(OC)c(OC)c3)ccc2c1	POLI inh 20µM, POLB inh 50µM, Pol eta inh inconclusive
N=C1S/C(=C\c2ccccc2F)C(=O)N1c1ccc(F)cc1	none
CC(OC(=O)Cc1ccccc1[N+](=O)[O-])C(=O)NC(=O)NC1CCCCC1 (stereo unspecified)	none (no result: POLB inh)
O=c1oc2cc(O)ccc2c2oc3cc(O)ccc3c12	POLI inh inconclusive, POLB inh 35.5µM, Pol eta inh inconclusive, POLK inh inconclusive, PI5P4K alpha inh inconclusive, WRN helicase inh inconclusive
CCC(=O)N1c2ccc(S(=O)(=O)CCC(=O)N3CCN(c4ccc(F)cc4)CC3)cc2CC1C (stereo unspecified)	none (no result: PI5P4K alpha inh, WRN helicase inh)
CC(Sc1nnc(NC2CCCCC2)s1)C(=O)Nc1ccc2c(c1)C(=O)c1ccccc1C2=O (stereo unspecified)	PI5P4K alpha inh inconclusive
N#C/C(=C(/O)c1ccc(-c2cccc([N+](=O)[O-])c2)o1)c1nc2ccccc2s1	POLI inh 50.1µM, Pol eta inh 17.8µM, POLK inh inconclusive, PI5P4K alpha inh -53.4
COc1cc(/C=N/NC(=O)c2sc(N)c(C#N)c2C)cc(Br)c1O	POLI inh inconclusive, Pol eta inh inconclusive, PI5P4K alpha inh -73.3
N#Cc1cc(Sc2ccccn2)c([N+](=O)[O-])cc1C#N	PI5P4K alpha inh -86
CCN(CC)C(=O)COC(=O)c1cc(-c2ccc(OC)cc2)nc2ccccc12	none (no result: PI5P4K alpha inh)
O=C(COC(=O)c1ccc([N+](=O)[O-])o1)NCc1ccc2c(c1)OCO2	POLI inh inconclusive, Pol eta inh 79.4µM (no result: POLB inh)
COc1ccc(NC(=O)Cn2c(=O)oc3cc(S(=O)(=O)N4CCCCCC4)ccc32)cc1OC	none (no result: PI5P4K alpha inh, WRN helicase inh)
COC(=O)c1ccccc1NC1=C/C(=N\S(=O)(=O)c2cccs2)c2ccccc2C1=O	POLI inh 1.41µM, PI5P4K alpha inh inconclusive
CCC(Sc1nnc2c(n1)[nH]c1ccccc12)C(=O)Nc1ccccc1OC (stereo unspecified)	POLI inh inconclusive, POLB inh inconclusive (no result: PI5P4K alpha inh, WRN helicase inh)
CC(=O)Oc1cc2c3c(c1)/C(=C1/SC(=S)NC1=O)C(=O)N3C(C)(C)C=C2C	POLI inh inconclusive, POLB inh inconclusive, Pol eta inh 79.4µM, PI5P4K alpha inh -75.8, WRN helicase inh inconclusive
